Experimental data as given in the supplement of paper PMC11537057.
Where a name gives a salt, the structure may show the parent alone. ± gives the standard deviation of the averaged measurements. In all, about 1,700 compounds were measured (“cell number in HSV-1-infected wells relative to infected DMSO wells (H2B-RFP signal)”: median about 100, highest 2% from about 140 on). The sample holds the highest values, similar compounds and a random draw of the others, so the mix is not that of the screen.

Tested on: A549 infected with HSV-1
Assay: cell number in HSV-1-infected wells relative to infected DMSO wells (H2B-RFP signal); higher = more surviving cells (uninfected or antiviral-protected wells give about 200%; low = toxicity)
Details: 10 µM; 48 h; MOI: 0.1
Protocol: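 Selleck FDA-approved library (L1300) screened in duplicate at 10 µM on A549 H2B-mRuby cells in 384-well plates, infected with HSV-1 strain 17 YFP-ICP4 at MOI 0.1 one hour before drug addition. Imaged after 2 days at 37°C. Cell growth (H2B-RFP) and infection (ICP4-YFP) are expressed as % of DMSO-treated wells. Hits: growth >90% and infection <20% of DMSO.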

Row | SMILES | cell number in HSV-1-infected wells
1 | Cc1ccc(C(=O)N(CCCN)[C@@H](c2nc3cc(Cl)ccc3c(=O)n2Cc2ccccc2)C(C)C)cc1 | 12.9 ± 5.4%
2 | Nc1c(CC(=O)O)cccc1C(=O)c1ccccc1 [Amfenac Sodium Monohydrate] | 115 ± 14%
3 | Cc1ccc(Cl)c(Nc2ccccc2C(=O)O)c1Cl [Meclofenamate Sodium] | 156 ± 21%
4 | Cc1cccc(Nc2ccccc2C(=O)O)c1C [Mefenamic Acid] | 94.2 ± 6%
5 | Cc1c(Cl)cccc1Nc1ccccc1C(=O)O [Tolfenamic Acid] | 120 ± 2%
6 | O=C(c1ccc(F)c(F)c1Nc1ccc(I)cc1F)N1CC(O)([C@@H]2CCCCN2)C1 [Cobimetinib (GDC-0973, RG7420)] | 32.6 ± 21%
7 | CC(=O)c1cc2c(o1)C(=O)c1ccccc1C2=O [Napabucasin] | 27.4 ± 21%
8 | CCOc1cc(N)c(Cl)cc1C(=O)NCC1CN(Cc2ccc(F)cc2)CCO1 (configuration not stated) [Mosapride Citrate] | 89.7 ± 13%
9 | CCOc1cc(N)c(Cl)cc1C(=O)NCC1CN(Cc2ccc(F)cc2)CCO1 (configuration not stated) [Mosapride] | 92.8 ± 14%
10 | Cc1cccc(C)c1N(CC(=O)Nc1ccc(-c2ncon2)cc1)C(=O)C1CCS(=O)(=O)CC1 [Amenamevir] | 214 ± 5.9%
11 | O=C1CC[C@@H](C(=O)N2CSC[C@H]2C(=O)O)N1 [Pidotimod] | 82.1 ± 7.1%
12 | CCOc1ccc(Cc2cc([C@]34OC[C@](CO)(O3)[C@@H](O)[C@H](O)[C@H]4O)ccc2Cl)cc1 [Ertugliflozin] | 116 ± 8.7%
13 | O=C([O-])c1ccccc1.[Na+] [Sodium benzoate] | 83.2 ± 14%
14 | COC(=O)N(C)c1c(N)nc(-c2nn(Cc3ccccc3F)c3ncccc23)nc1N [Riociguat (BAY 63-2521)] | 108 ± 15%
15 | CCN1CCC[C@H]1CNC(=O)c1cc(S(N)(=O)=O)ccc1OC [Levosulpiride] | 94.939 ± 0.086%
16 | Cc1c(F)cc(C(=O)NC2CC2)cc1-c1ccc(C(=O)NCC(C)(C)C)cn1 | 145 ± 44%
17 | N[C@@H](CCC(=O)O)C(=O)[O-].[Na+] [L-Glutamic acid monosodium salt] | 94.5 ± 4.2%
18 | CC(C)CCCCC(=O)N[C@@H](CCN)C(=O)N[C@H](C(=O)N[C@@H](CCN)C(=O)N[C@H]1CCNC(=O)[C@H]([C@@H](C)O)NC(=O)[C@H](CCN)NC(=O)[C@H](CCN)NC(=O)[C@H](CC(C)C)NC(=O)[C@@H](Cc2ccccc2)NC(=O)[C@H](CCN)NC1=O)[C@@H](C)O [Polymyxin B sulphate] | 132 ± 31%
19 | CC(=O)N(CC(O)CN(C(C)=O)c1c(I)c(C(=O)NCC(O)CO)c(I)c(C(=O)NCC(O)CO)c1I)c1c(I)c(C(=O)NCC(O)CO)c(I)c(C(=O)NCC(O)CO)c1I (configuration not stated) [Iodixanol] | 79.6 ± 3%
20 | COCC(=O)Nc1c(I)c(C(=O)NCC(O)CO)c(I)c(C(=O)N(C)CC(O)CO)c1I (configuration not stated) [Iopromide] | 111 ± 26%
21 | O=C(NCC(O)CO)c1c(I)c(C(=O)NCC(O)CO)c(I)c(N(CCO)C(=O)CO)c1I (configuration not stated) [Ioversol] | 146 ± 6.8%

Row | SMILES | cell number in HSV-1-infected wells
22 | CC(=O)Oc1ccc(C(c2ccc(OC(C)=O)cc2)c2ccccn2)cc1 [Bisacodyl] | 87.8 ± 16%
23 | CC[C@H](C)[C@@H]1NC(=O)[C@H](CCCNC(=N)N)NC(=O)[C@H](CC(=O)O)NC(=O)[C@H](CCSC)NC(=O)[C@H](CCCNC(=N)N)NC(=O)CNC(=O)CNC(=O)[C@H](Cc2ccccc2)NC(=O)[C@@H](NC(=O)[C@H](CO)NC(=O)[C@H](CO)NC(=O)[C@H](CCCNC(=N)N)NC(=O)[C@H](CCCNC(=N)N)NC(=O)[C@H](CC(C)C)NC(=O)[C@@H](N)CO)CSSC[C@@H](C(=O)N[C@@H](CC(N)=O)C(=O)N[C@@H](CO)C(=O)N[C@@H](Cc2ccccc2)C(=O)N[C@@H](CCCNC(=N)N)C(=O)N[C@@H](Cc2ccc(O)cc2)C(=O)O)NC(=O)CNC(=O)[C@H](CC(C)C)NC(=O)CNC(=O)[C@H](CO)NC(=O)[C@H](CCC(N)=O)NC(=O)[C@H](C)NC(=O)CNC1=O [Carperitide Acetate] | 131 ± 1.4%
24 | O=C(O)CCCC[C@@H]1CCSS1 (racemic) [Thioctic acid] | 134 ± 60%
25 | CC(C)C(=O)Nc1ccc([N+](=O)[O-])c(C(F)(F)F)c1 [Flutamide] | 110 ± 2.2%
26 | CNC(=O)c1ccc(N2C(=S)N(c3ccc(C#N)c(C(F)(F)F)c3)C(=O)C2(C)C)cc1F [Enzalutamide (MDV3100)] | 95.9 ± 2.1%
27 | CC1(C)NC(=O)N(c2ccc([N+](=O)[O-])c(C(F)(F)F)c2)C1=O [Nilutamide] | 150 ± 36%
28 | OC1CC2CCC(C1)N2 (configuration not stated) [Nortropine Hydrochloride] | 105 ± 10%
29 | COC(=O)C1=C(C)NC(C)=C(C(=O)OC2CCCN(Cc3ccccc3)C2)C1c1cccc([N+](=O)[O-])c1 (configuration not stated) [Benidipine HCl] | 85.5 ± 9.3%
30 | CCC[C@@H]1C[C@@H](C(=O)N[C@@H]([C@H]2O[C@H](SC)[C@H](O)[C@@H](O)[C@H]2O)[C@H](C)Cl)N(C)C1 [Clindamycin HCl] | 99.4 ± 5.8%
31 | CCC[C@@H]1C[C@@H](C(=O)N[C@@H]([C@H]2O[C@H](SC)[C@H](O)[C@@H](O)[C@H]2O)[C@H](C)Cl)N(C)C1 [Clindamycin] | 88 ± 4%
32 | CCC[C@@H]1C[C@@H](C(=O)N[C@@H]([C@H]2O[C@H](SC)[C@H](OP(=O)(O)O)[C@@H](O)[C@H]2O)[C@H](C)Cl)N(C)C1 [Clindamycin Phosphate] | 101 ± 12%
33 | CCC[C@@H]1C[C@@H](C(=O)N[C@@H]([C@H]2O[C@H](SC)[C@H](O)[C@@H](O)[C@H]2O)[C@@H](C)O)N(C)C1 [Lincomycin HCl] | 133 ± 16%
34 | CCC[C@@H]1C[C@@H](C(=O)N[C@@H]([C@H]2O[C@H](SC)[C@H](O)[C@@H](O)[C@H]2O)[C@@H](C)O)N(C)C1 [Lincomycin Hydrochloride Monohydrate] | 150 ± 39%
35 | CCOc1cc2ncc(C#N)c(Nc3ccc(OCc4ccccn4)c(Cl)c3)c2cc1NC(=O)/C=C/CN(C)C [Neratinib (HKI-272)] | 63.62 ± 0.22%
36 | CC(C)(Oc1ccc(Cl)cc1)C(=O)OCCOC(=O)c1cccnc1 [Etofibrate] | 129 ± 12%
37 | OCc1cc([C@@H](O)CNCCCCCCOCCOCc2c(Cl)cccc2Cl)ccc1O [Vilanterol Trifenate] | 25.9 ± 8.8%
38 | N[C@@H](Cc1ccc(N(CCCl)CCCl)cc1)C(=O)O [Melphalan] | 72.2 ± 27%
39 | CCOc1ccccc1OCCN[C@H](C)Cc1ccc(OC)c(S(N)(=O)=O)c1 [Tamsulosin hydrochloride] | 132 ± 8.6%
40 | Cc1ccc2c(c1)[C@]13CCCC[C@@H]1[C@H](C2)N(C)CC3 [Dimemorfan phosphate] | 127 ± 24%
41 | COc1ccc2c(c1)[C@]13CCCC[C@@H]1[C@H](C2)N(C)CC3 [Dextromethorphan hydrobromide hydrate] | 146 ± 7.2%
42 | C=C1/C(=C\C=C2/CCC[C@]3(C)[C@@H]([C@H](C)/C=C/[C@H](C)C(C)C)CC[C@@H]23)C[C@@H](O)C[C@@H]1O [Doxercalciferol] | 100 ± 23%

Row | SMILES | cell number in HSV-1-infected wells
43 | Nc1cc(C(Cl)=C(Cl)Cl)c(S(N)(=O)=O)cc1S(N)(=O)=O [Clorsulon] | 114 ± 7.9%
44 | CCc1c(C)[nH]c2c1C(=O)C(CN1CCOCC1)CC2 (configuration not stated) [Molindone hydrochloride] | 93 ± 20%
45 | CO/N=C(\C(=O)N[C@@H]1C(=O)N2C(C(=O)O)=CCS[C@H]12)c1csc(N)n1 [Ceftizoxime] | 136 ± 15%
46 | COc1ccccc1OCC(O)COC(N)=O (configuration not stated) [Methocarbamol] | 115 ± 1.9%
47 | Cl.NCCCC[C@H](N)C(=O)O [L-Lysine hydrochloride] | 123.8 ± 0.98%
48 | CC(=O)O[C@]1(C(C)=O)CC[C@H]2[C@@H]3C=C(C)C4=CC(=O)CC[C@]4(C)[C@H]3CC[C@@]21C [Megestrol Acetate] | 112 ± 9.4%
49 | CC(=O)O[C@]1(C(C)=O)CC[C@H]2[C@@H]3C=C(Cl)C4=CC(=O)[C@@H]5C[C@@H]5[C@]4(C)[C@H]3CC[C@@]21C [Cyproterone Acetate] | 118 ± 11%
50 | CC(=O)O[C@]1(C(C)=O)CC[C@H]2[C@@H]3C=C(Cl)C4=CC(=O)CC[C@]4(C)[C@H]3CC[C@@]21C [Chlormadinone acetate] | 148 ± 5.6%
51 | CN1CCN(c2ccc(C(=O)Nc3n[nH]c4ccc(Cc5cc(F)cc(F)c5)cc34)c(NC3CCOCC3)c2)CC1 [Entrectinib (RXDX-101)] | 18 ± 8.2%
52 | CCC/N=C1\S/C(=C\c2ccc(OC[C@H](O)CO)c(Cl)c2)C(=O)N1c1ccccc1C [Ponesimod] | 17.2 ± 12%
53 | CC(OC(=O)OC1CCCCC1)OC(=O)C1=C(CSc2nnnn2CCN(C)C)CS[C@@H]2[C@H](NC(=O)Cc3csc(N)n3)C(=O)N12 (some centres not stated) [Cefotiam Hexetil Hydrochloride] | 76.7 ± 3.4%
54 | CC(C)(CO)[C@@H](O)C(=O)NCCCO [D panthenol] | 121 ± 46%
55 | COc1c(N2C[C@@H]3CCCN[C@@H]3C2)c(F)cc2c(=O)c(C(=O)O)cn(C3CC3)c12 [Moxifloxacin] | 145 ± 32%
56 | CNC1CCCN(c2c(F)cc3c(=O)c(C(=O)O)cn(C4CC4)c3c2OC)C1 (configuration not stated) [Balofloxacin] | 117 ± 1.2%
57 | COc1c(N2CCNC(C)C2)c(F)cc2c(=O)c(C(=O)O)cn(C3CC3)c12 (configuration not stated) [Gatifloxacin] | 108 ± 17%
58 | COc1c(N2C[C@@H]3CCCN[C@@H]3C2)c(F)cc2c(=O)c(C(=O)O)cn(C3CC3)c12 [Moxifloxacin HCl] | 87.9 ± 22%
59 | CCCN1CCCC[C@H]1C(=O)Nc1c(C)cccc1C [Ropivacaine HCl] | 87.6 ± 6.9%
60 | CCCN1CCCC[C@H]1C(=O)Nc1c(C)cccc1C [Ropivacaine] | 115 ± 7.2%
61 | [Cl][Mn][Cl] [Manganese chloride] | 109 ± 4.5%
62 | CCOc1ccc(Cc2cc([C@@H]3O[C@H](SC)[C@@H](O)[C@H](O)[C@H]3O)ccc2Cl)cc1 [Sotagliflozin (LX4211)] | 61.71 ± 0.063%
